# A number with no mark means an inactive call. For some of these results: Measured potencies and affinities stand elsewhere. Calls of active or inactive are those of the source. Unless noted, how the calls were made is not given here.
# How the values were obtained:
# [1] = antimalarial activity against Dd2 strain (AID 2302;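 active means growth inhibition above 50% at the single 2 µM test dose, taken to imply half-maximal potency below 2 µM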;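 further: 0% = DMSO untreated growth and 100% = chloroquine plus artemisinin killed control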); conditions: P. falciparum Dd2 in RBCs, LDH growth readout, 72 h; at 2 µM; active compounds read high
# [2] = HepG2 cytotoxicity, primary screen, cytotoxicity control for P. falciparum antimalarial project, cell-based, ATP luminescence (AID 2303;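 active means inhibition above 50%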;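 further: 0% = DMSO wells and 100% = digitonin-killed cells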); conditions: HepG2 viability, 24-48 h, at 10 µM, active compounds read high
# [3] = target: L-lactate dehydrogenase (Plasmodium falciparum (isolate CDC / Honduras)) (UniProt Q27743); test: PfLDH activity inhibition – cell lysate, 3D7 strain, counter-screen for P. falciparum growth inhibition project (AID 2304);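 further: 0% = vehicle and 100% = reference inhibitor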; conditions: P. falciparum 3D7 crude extract, LDH APAD/NBT absorbance; at 2 µM; active compounds read high
# Chain of L-lactate dehydrogenase (Plasmodium falciparum (isolate CDC / Honduras)) (Q27743 whole entry, looked up): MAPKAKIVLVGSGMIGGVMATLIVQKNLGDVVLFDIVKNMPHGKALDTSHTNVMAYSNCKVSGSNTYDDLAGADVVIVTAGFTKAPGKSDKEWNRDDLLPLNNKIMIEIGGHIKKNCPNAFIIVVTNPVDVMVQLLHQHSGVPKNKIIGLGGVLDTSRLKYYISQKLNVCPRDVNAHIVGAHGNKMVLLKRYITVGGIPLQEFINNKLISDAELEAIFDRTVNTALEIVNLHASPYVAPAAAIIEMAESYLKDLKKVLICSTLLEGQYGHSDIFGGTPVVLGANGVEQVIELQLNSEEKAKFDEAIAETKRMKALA
# [4] = inhibition of 3D7 malaria parasite growth – strain 3D7 (AID 2306);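 further: 0% = DMSO wells and 100% = chloroquine plus artemisinin control wells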; conditions: P. falciparum 3D7 erythrocytic growth, LDH absorbance, 72 h; at 2 µM; active compounds read high
# [5] = target: Calcium-dependent protein kinase 1 (Plasmodium falciparum (isolate 3D7)) (UniProt P62344); test: PfCDPK1 kinase inhibitors, biochemical, TCAMS library (AID 1159585; cut-off not given, nearly all actives have IC50 up to about 0.98 µM;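 further: inhibitors leave more ATP so luminescence rises with inhibition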); conditions: recombinant PfCDPK1, Kinase-Glo ATP depletion luminescence
# Chain of Calcium-dependent protein kinase 1 (Plasmodium falciparum (isolate 3D7)) (P62344 whole entry, looked up): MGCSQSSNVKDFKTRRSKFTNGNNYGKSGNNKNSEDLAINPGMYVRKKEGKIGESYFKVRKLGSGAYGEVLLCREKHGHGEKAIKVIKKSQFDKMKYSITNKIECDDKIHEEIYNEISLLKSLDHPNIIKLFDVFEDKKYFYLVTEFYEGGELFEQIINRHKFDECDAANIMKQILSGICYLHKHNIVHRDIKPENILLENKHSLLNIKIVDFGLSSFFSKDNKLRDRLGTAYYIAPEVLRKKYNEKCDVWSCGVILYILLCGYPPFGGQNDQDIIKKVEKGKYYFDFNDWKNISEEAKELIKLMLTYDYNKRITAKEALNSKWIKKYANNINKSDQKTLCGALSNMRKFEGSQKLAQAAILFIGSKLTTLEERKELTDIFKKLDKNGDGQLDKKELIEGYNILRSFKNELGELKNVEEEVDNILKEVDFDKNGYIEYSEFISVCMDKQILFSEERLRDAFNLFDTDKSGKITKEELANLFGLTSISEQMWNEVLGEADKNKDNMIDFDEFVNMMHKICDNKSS
# [6] = target: Plasmodium falciparum protein kinase 6 (PK6, PF3D7_1337100) (UniProt Q8IDW1); test: PfPK6 kinase inhibitors, biochemical, TCAMS library (AID 1159586); conditions: recombinant PfPK6, Kinase-Glo ATP depletion luminescence
# Chain of Plasmodium falciparum protein kinase 6 (PK6, PF3D7_1337100) (Q8IDW1 1-305): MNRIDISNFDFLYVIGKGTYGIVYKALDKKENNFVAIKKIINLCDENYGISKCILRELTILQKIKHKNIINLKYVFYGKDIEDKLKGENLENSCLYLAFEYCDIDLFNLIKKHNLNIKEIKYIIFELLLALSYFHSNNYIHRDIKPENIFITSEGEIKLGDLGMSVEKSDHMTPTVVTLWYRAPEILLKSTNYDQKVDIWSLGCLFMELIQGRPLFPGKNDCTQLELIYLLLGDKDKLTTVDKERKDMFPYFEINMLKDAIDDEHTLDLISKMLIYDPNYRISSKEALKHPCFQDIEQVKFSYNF
# [7] = target: Protein kinase 7 (PK7), Plasmodium falciparum 3D7 (PF3D7_0213400) (UniProt Q7YTF7); test: inhibition of Plasmodium PK7 catalytic activity – biochemical, TCAMS antimalarial set, Kinase-Glo luminescence (AID 1159587); conditions: recombinant PfPK7, Kinase-Glo ATP depletion luminescence
# Chain of Protein kinase 7 (PK7), Plasmodium falciparum 3D7 (PF3D7_0213400) (Q7YTF7 1-343): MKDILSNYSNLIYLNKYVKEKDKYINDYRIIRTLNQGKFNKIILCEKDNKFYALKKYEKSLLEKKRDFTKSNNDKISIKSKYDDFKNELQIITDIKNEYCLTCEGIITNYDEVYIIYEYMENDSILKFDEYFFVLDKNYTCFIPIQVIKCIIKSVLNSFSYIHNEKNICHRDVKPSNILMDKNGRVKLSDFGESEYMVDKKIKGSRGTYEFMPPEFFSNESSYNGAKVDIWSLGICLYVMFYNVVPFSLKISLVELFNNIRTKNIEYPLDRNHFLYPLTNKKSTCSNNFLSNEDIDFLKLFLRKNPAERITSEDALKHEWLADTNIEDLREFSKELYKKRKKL
# [8] = target: Calcium-dependent protein kinase 4 (Plasmodium falciparum (isolate 3D7)) (UniProt Q8IBS5); test: PfCDPK4 kinase inhibitors, biochemical, TCAMS library (AID 1159588; cut-off not given, nearly all actives have IC50 up to about 0.91 µM); conditions: recombinant PfCDPK4, Kinase-Glo ATP depletion luminescence
# Chain of Calcium-dependent protein kinase 4 (Plasmodium falciparum (isolate 3D7)) (Q8IBS5 whole entry, looked up): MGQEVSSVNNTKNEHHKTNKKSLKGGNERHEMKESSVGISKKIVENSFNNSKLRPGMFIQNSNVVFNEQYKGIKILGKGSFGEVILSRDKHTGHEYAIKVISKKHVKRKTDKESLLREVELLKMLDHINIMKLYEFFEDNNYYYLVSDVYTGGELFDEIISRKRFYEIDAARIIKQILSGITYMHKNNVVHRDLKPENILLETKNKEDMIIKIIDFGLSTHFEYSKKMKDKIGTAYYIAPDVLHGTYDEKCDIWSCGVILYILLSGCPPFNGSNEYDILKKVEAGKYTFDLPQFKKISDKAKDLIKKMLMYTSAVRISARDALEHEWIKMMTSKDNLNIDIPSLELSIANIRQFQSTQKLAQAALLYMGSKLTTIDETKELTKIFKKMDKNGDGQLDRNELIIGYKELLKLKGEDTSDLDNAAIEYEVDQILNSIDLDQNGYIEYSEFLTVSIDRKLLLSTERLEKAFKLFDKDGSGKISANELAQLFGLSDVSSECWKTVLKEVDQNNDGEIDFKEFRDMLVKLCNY
Compound,growth inhibition [1],inhibition [2],inhibition [3] [%],growth inhibition [4],outcome [5],outcome [6],outcome [7],outcome [8]
COc1ccc(Br)cc1C1[C@@H]2C(=O)N(c3ccc(Br)cc3)C(=O)[C@@H]2C2(C(=O)O)CC(OCc3ccccc3)CN12 (stereo not given in full),99% (active),16%,-2,104% (active),inactive,inactive,inactive,inactive
O=C(Nc1ccc(OCc2ccccc2)cc1)c1nc2ccccc2nc1Cl,95% (active),48%,3,96% (active),inactive,inactive,inactive,inactive
CC[C@H](C)CNCc1ccc(OCc2cccc(COc3ccc(CNC[C@@H](C)CC)cc3I)c2)c(I)c1,60% (active),99% (active),7,99% (active),inactive,inactive,inactive,inactive
Nc1ccc2nc(C=Cc3ccccc3)[nH]c2c1,89% (active),7%,1,92% (active),inactive,inactive,inactive,inactive
Cc1cc2c(NC(=O)NC3CCN(Cc4ccc(Cl)c(Cl)c4)CC3)cccc2cn1,41%,11%,-2,100% (active),inactive,inactive,inactive,inactive
CCCCCNc1nc2nc(N)nc(N)c2nc1-c1ccccc1,-4%,9%,-2,91% (active),inactive,inactive,inactive,inactive
Cc1cccc2[nH]c(-c3ccc(-c4ccc(CN5CCC(N)C5)cc4)s3)nc12 (stereo not given),98% (active),21%,-11,100% (active),inactive,inactive,inactive,inactive
O=C(Nc1cccc(CN2CCCN(Cc3cccc(Cl)c3)CC2)c1)c1ccc(Cl)c(Cl)c1,17%,18%,-1,89% (active),inactive,inactive,inactive,inactive
CCOc1cc(C(=O)NC2CC(C)(C)N(C)C(C)(C)C2)ccc1-c1nc2cc(Cl)c(Cl)cc2[nH]1,49%,64% (active),4,101% (active),inactive,inactive,inactive,inactive
O=C(NCC1CC1)C1Cc2c([nH]c3ccc(Br)cc23)C2(CCN(CCc3ccccc3)CC2)N1 (stereo not given),25%,14%,1,88% (active),inactive,inactive,inactive,inactive
c1ccc2ncc(CNCCCCCCCCNCc3cnc4ccccc4c3)cc2c1,4%,8%,-3,88% (active),inactive,inactive,inactive,inactive
NC(N)=NN=Cc1cc([N+](=O)[O-])ccc1Sc1ccccc1CO,-1%,25%,-2,84% (active),inactive,inactive,inactive,inactive
Cc1nn(CC(C)C)c2sc(C(=O)N3CCN(S(=O)(=O)c4ccc(C#N)cc4)CC3)cc12,99% (active),14%,-2,99% (active),inactive,inactive,inactive,inactive
O=C(NCc1ccc(F)cc1)c1cnc(N2CCN(c3ccncc3)CC2)c(Cl)c1,44%,30%,2,98% (active),inactive,inactive,inactive,inactive
COc1ccc(-c2nc(NC(=O)COc3ccc(C(C)=O)cc3)sc2C)cc1,58% (active),-2%,2,98% (active),inactive,inactive,inactive,inactive
CCOC(=O)c1c(-c2ccccc2)[nH]c2c(sc3ccccc32)c1=O,65% (active),2%,-5,97% (active),inactive,inactive,inactive,inactive
O=C(C=Cc1ccc(Cl)c(Cl)c1)NC1CCN(CCc2ccccc2)CC1,13%,6%,-8,97% (active),inactive,inactive,inactive,inactive
CC(=O)N(C)c1ccc(C(=O)Nc2cccc(-c3cccc(-c4nc5c(C)cccc5[nH]4)c3)c2)cc1,30%,11%,-2,89% (active),inactive,inactive,inactive,inactive
Cc1ccc(C(=O)Nc2ccc(Nc3ccnc4cc(-c5nccs5)ccc34)cc2O)cc1,100% (active),100% (active),3,100% (active),inactive,inactive,inactive,inactive
COC(=O)CCn1c(C2CCN(CC3CCC(NC(=O)/C=C/c4ccc(Cl)c(Cl)c4)CC3)CC2)nc2ccccc21 (stereo not given),10%,14%,-2,94% (active),inactive,inactive,inactive,inactive
